# According to PubChem BioAssay (NCI):
# Compounds without any hit were thinned out: in the full panel of roughly 83,000, 20% have a hit.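 Assay: single dose, 48 h. Readout: percent growth (0 = no net growth; negative = cell death). Active: <10.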 A number with no mark means an inactive call. Activity calls are given as the source filed them.
# Tests used:
# Experiment in all cases: NCI-60 one-dose screen, 48 h (100 = growth as untreated, 0 = no growth, -100 = all killed)
# Details in all cases: 10 µM unless noted
# SK-MEL-2 melanoma = system: SK-MEL-2 melanoma
# EKVX NSCLC = system: EKVX NSCLC
# UO-31 renal = system: UO-31 renal
# TK-10 renal = system: TK-10 renal
# ACHN renal = system: ACHN renal
# CAKI-1 renal = system: CAKI-1 renal
# A498 renal = system: A498 renal
# CCRF-CEM leukemia = system: CCRF-CEM leukemia
# MOLT-4 leukemia = system: MOLT-4 leukemia
# SN12C renal = system: SN12C renal
SMILES,growth (SK-MEL-2 melanoma),growth (EKVX NSCLC),growth (UO-31 renal),growth (TK-10 renal),growth (ACHN renal),growth (CAKI-1 renal),growth (A498 renal),growth (CCRF-CEM leukemia),growth (MOLT-4 leukemia),growth (SN12C renal)
CCCn1c(=O)[nH]c(N)c([C@H]2c3ccccc3Oc3[nH]c(=O)n(CCC)c(=O)c32)c1=O,92%,93.2%,78.8%,79%,73.6%,86.1%,92.9%,14.3%,39.5%,–
COc1cc2c(cc1O)CC[C@@H]1[C@@H]2CC[C@]2(C)[C@@H](OCCN(C)C)CC[C@@H]12,25.8%,65.2%,72.3%,85.1%,57.9%,–,40.3%,10.3%,33.9%,–
CC(=O)OC[C@H]1O[C@H](OC(C)=O)[C@H](NC(=O)/C=C/CCl)[C@@H](OC(C)=O)[C@@H]1OC(C)=O,66.6%,94.9%,103%,75%,77.1%,101%,104%,24.6%,81.9%,–
O=C1/C(=C/c2ccc(OCCCOc3ccc(Cl)cc3)cc2)N=C2SCCCN12,98.4%,47.6%,70.9%,72.7%,74.5%,71.6%,96.5%,69.5%,62.1%,–
COc1cc2c(cc1O)CC[C@@H]1[C@@H]2CC[C@]2(C)[C@@H](NCCN(C)C)CC[C@@H]12,-95.7% (active),-82.8% (active),-84.1% (active),-95.8% (active),-92.8% (active),–,-79.3% (active),-71.8% (active),-71.8% (active),–
CC/C=C\C[C@H]1C/C=C2/C(=O)C=C[C@H]2C/C=C\CCCC(=O)O1,21.4%,45%,55.5%,29.6%,-67.7% (active),25.2%,79.5%,-6.1% (active),14.3%,–
COc1ccc(CN2c3ccccc3Sc3ccccc32)c(C(F)(F)F)c1,3.52% (active),49.9%,45.6%,65.5%,48.7%,32.5%,4.16% (active),10.5%,24%,–
O=C1/C(=C/c2ccccc2O)N=C2SCCCN12,95.6%,81.8%,84%,109%,98.4%,85.1%,85.7%,131%,115%,–
CCOc1ccc(C(C)=O)cc1NC(=O)c1cccc(-c2nnn(CC)n2)c1,-5.73% (active),54.5%,38.4%,64.4%,50.8%,33.1%,-6.01% (active),11.9%,27.8%,–
CCC#CC[C@H](O)C/C=C1/C(=O)C=C[C@@H]1C/C=C\CCCC(=O)OC,-35.8% (active),23.7%,-65.4% (active),2.33% (active),-82.8% (active),-18.3% (active),95.7%,-8.8% (active),1.17% (active),–
COc1cccc(-c2nc(SCC(=O)Nc3ccc(C(=O)/C=C/c4ccc(OC)c(OC)c4)cc3)[nH]c(=O)c2C#N)c1,96.6%,87.7%,79.3%,109%,86.6%,88.4%,97.2%,90%,74.8%,–
C=C1C(=O)O[C@H]2[C@H]1CC/C(C=Nc1ccc(C(F)(F)F)cc1N)=C\CC[C@@]1(C)O[C@@H]21,-18.3% (active),31.2%,30.3%,1.36% (active),-38% (active),15.5%,46.8%,-5.78% (active),-3.3% (active),–
O=c1cc(CSc2nnc(-c3ccc(F)cc3)o2)c2ccc3ccccc3c2o1,87%,88.7%,77.7%,102%,96.7%,91.1%,94.6%,112%,95.9%,–
COc1ccc(-c2nnc(SCC(=O)c3ccc(Cl)cc3)o2)cc1,104%,101%,99.8%,95.9%,102%,98.1%,100%,114%,109%,–
COc1ccc2c(c1)C(=O)/C(=C/c1cccnc1)CC2,97.7%,96.5%,92.3%,97.7%,88.5%,90.8%,100%,68%,82.4%,–
CCOc1ccc(-n2nc(C(=O)Nc3cc(OC)c(OC)c(OC)c3)nc2-c2cc(OC)c(OC)c(OC)c2)cc1,85.6%,96.1%,52.6%,104%,85.7%,77.4%,67.3%,66.5%,67.5%,–
COc1ccc(CN2c3ccccc3Sc3ccccc32)cc1O,8.98% (active),36.7%,24.4%,58.3%,41.7%,–,76.4%,8.29% (active),18.4%,–
NCCNc1nc(Nc2ccc(-c3nc4ccccc4[nH]3)cc2)c2cn[nH]c2n1,75%,88.9%,76.7%,105%,91.9%,91.5%,115%,-3.49% (active),8.24% (active),–

SMILES,growth (SK-MEL-2 melanoma),growth (EKVX NSCLC),growth (UO-31 renal),growth (TK-10 renal),growth (ACHN renal),growth (CAKI-1 renal),growth (A498 renal),growth (CCRF-CEM leukemia),growth (MOLT-4 leukemia),growth (SN12C renal)
N#Cc1c(-c2ccc(Cl)cc2)nc(N/N=C/c2cccc(Br)c2)nc1N1CCOCC1,94.5%,–,51.2%,102%,71.5%,73%,-10.8% (active),50.3%,36.1%,91.4%
Cc1[nH]c(-c2cc(N)ccc2Cl)c2c1C(=O)CCCC2,31%,–,10.1%,1.81% (active),19.8%,2.45% (active),27%,52.3%,52.7%,35%
COc1cc(-c2nc3cc(Cl)c(Cl)cc3[nH]2)ccc1OCC(=O)N=Nc1c(O)[nH]c2ccccc12,-80.7% (active),–,93.5%,-12% (active),20%,-46.8% (active),-45.9% (active),-44.8% (active),-50.7% (active),-69.7% (active)
Cc1cc(N2CCN(c3ccnc4cc(Cl)ccc34)CC2)nc(N2CCOCC2)n1,105%,–,44.7%,89.9%,86.1%,85.9%,37.2%,92.3%,66.7%,86%
Cn1cc(-c2nonc2-c2c[nH]c3ccccc23)c2cccnc21,8.48% (active),–,55.7%,75.3%,60.9%,39.3%,17.1%,20.2%,16.5%,39.6%
COc1ccc(Nc2cc(C)nc(N3CCN(c4ccnc5cc(Cl)ccc45)CC3)n2)cc1,48%,–,-0.534% (active),46.8%,41.5%,35.1%,-1.56% (active),16%,11.1%,40.9%
COc1cc(/C=C/C(=O)c2cccnc2Nc2ccc(F)cc2)cc(OC)c1OC,27.5%,–,75.6%,77.8%,45.7%,51.6%,–,-10.6% (active),5.4% (active),16.2%
Cc1cc(N[C@@H]2CCC[C@H](Nc3ccnc4cc(Cl)ccc34)C2)nc(N2CCCCCC2)n1,-75.7% (active),–,-95.6% (active),-67.7% (active),-85.5% (active),–,-87.6% (active),-23.1% (active),-18.5% (active),-74.8% (active)
c1ccc(-c2cc3n4c(-c5ccccc5)nn(-c5ccccc5)c4cnc-3n2)cc1,72.6%,–,60.7%,24.5%,68.2%,59.5%,78.1%,86.4%,88.9%,62.6%
COc1ccccc1Nc1nc(-c2cc3cccc(C(F)(F)F)c3oc2=O)cs1,26.8%,36.1%,52%,67.9%,–,9.18% (active),-9.67% (active),7.96% (active),14.9%,–
CON1C(=O)CC[C@]2(C)[C@H]3CC[C@@H]4C([C@@]5(C)CCC(=O)O5)CC[C@@]4(C)[C@]3(C)CC[C@H]2C1(C)C (stereo not given in full),94.6%,–,94.4%,97.8%,96.6%,75.7%,99.6%,96.9%,90.6%,95.2%
C=C1C(=O)O[C@H]2[C@H]1CC/C(COC(=O)NCc1ccc(OC)c(OC)c1)=C\CC[C@@]1(C)O[C@@H]21,85.1%,65.9%,56.7%,50.9%,–,32.9%,86.9%,-7.86% (active),39.4%,–
N#CN1CC[C@H](C(=O)Nc2cc3cc(C(N)=O)ccc3cn2)C1,-64.3% (active),2.35% (active),–,-17.7% (active),6.51% (active),11.9%,-34.4% (active),7.66% (active),-18.1% (active),–
COc1cc(-c2nc3ccccc3[nH]2)ccc1OCc1nnc(-c2ccc(CC(C)C)cc2)o1,101%,–,64.9%,115%,101%,96.3%,64%,84.9%,78.8%,89.9%
O=C1c2cc3c(cc2-c2c1c1ccc(F)cc1c(=O)n2C[C@H](O)[C@@H](O)[C@H](O)CO)OCO3,-27.2% (active),–,-21.3% (active),-0.938% (active),-42.9% (active),-7.09% (active),-78.8% (active),5.88% (active),-6.28% (active),4.69% (active)
COc1cc2nc(N3CCCC3)nc(NCC3CCCCC3)c2cc1OC,-43.5% (active),–,42.5%,-34.7% (active),16.8%,13.3%,-3.66% (active),-9.68% (active),-16.3% (active),59.6%
CC(=O)c1cc2c(N)c(C(=O)Nc3ccccc3)sc2nc1C,33.3%,–,90.8%,76.4%,91.7%,–,22%,84.5%,85.6%,90.8%
COc1ccc(Nc2c3c4c(cccc4[nH]c2=O)C(=O)c2ccccc2-3)cc1,40.2%,–,30.3%,28.6%,24.2%,11.7%,23%,-0.546% (active),1.81% (active),40%
